Results on 30 compounds are retold here after PubChem BioAssay (Tox21).

Records with an inconclusive call do not appear. Calls of active or inactive are those of the source. Unless noted, the call rests on the fitted dose curve; in most records, active means well fitted curve in the direction sought with a large enough effect in the repeat runs; inconclusive means weak or mixed curves; inactive means no such curve, though single readings can be large; an effect the other way counts as inactive or inconclusive.

Experiment [1] can be described thus: qHTS assay to identify aromatase inhibitors - cell viability counter screen (AID 743084).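 Further: cells stimulated with testosterone during compound exposure; nearly all actives have a fitted effect of over 55% in size.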 For orientation: qHTS replaces the single test concentration by a dilution series.
The target of experiment [2] is Aryl hydrocarbon receptor (Homo sapiens) (UniProt P35869). In words: qHTS assay to identify small molecule that activate the aryl hydrocarbon receptor (AhR) signaling pathway (AID 743085). Further: nearly all actives have a fitted effect of over 15% in size. Further: potency means the concentration at half of the fitted maximal effect.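 On activation: HG2L7.5c1 human HepG2 liver cells with stably integrated DRE-driven firefly reporter; series mostly up to about 70 µM.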 In a few lines:
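Luminescence (ONE-Glo) from a dioxin-responsive-element luciferase reporter in HG2L7.5c1 HepG2 cells after 24 hr compound exposure at 37C; viability measured by CellTiter-Fluor fluorescence beforehand.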

A short description of experiment [3]: qHTS assay to identify small molecule that activate the aryl hydrocarbon receptor (AhR) signaling pathway - cell viability counter screen (AID 743086).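 Further: HepG2 liver cells carrying the AhR DRE luciferase reporter; series mostly up to about 70 µM; nearly all actives have a fitted effect of over 45% in size.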 In a few lines:
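Cytotoxicity counter screen: CellTiter-Fluor signal (30 min, 37 C) in 4000 HepG2 cells/well carrying the DRE-luciferase reporter, following 24 h compound exposure at 37 C.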

Experiment [4] has as its target Peroxisome proliferator-activated receptor gamma (Homo sapiens) (UniProt P37231). Description: qHTS assay to identify small molecule agonists of the peroxisome proliferator-activated receptor gamma (PPARg) signaling pathway (AID 743094; active means well fitted activation curve with a large enough effect in the signal ratio in the repeat runs, not every such curve was filed as active; the % refers to the signal ratio). The method in brief: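 GeneBLAzer PPARg UAS-bla HEK293H cells were plated, rested 5 h, then exposed to compounds for 17 h at 37C. Beta-lactamase activity was read by LiveBLAzer B/G FRET substrate fluorescence after 1 h at room temperature.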

Experiment [5] in a line: qHTS assay to identify small molecule antagonists of the peroxisome proliferator-activated receptor gamma (PPARg) signaling pathway - cell viability counter screen (AID 743194). Further: nearly all actives have a fitted effect of over 55% in size. In a few lines: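 Viability was measured as CellTiter-Glo luminescence in GeneBLAzer PPARg UAS-bla HEK293H cells. These cells had been exposed 17 h at 37 C to compounds together with rosiglitazone at 50 nM final, with the beta-lactamase readout taken in the same wells.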

Experiment [6] can be described thus: qHTS assay for small molecule agonists of the antioxidant response element (ARE) signaling pathway (AID 743202; active means well fitted activation curve with a large enough effect in the signal ratio in the repeat runs, not every such curve was filed as active; the % refers to the signal ratio; further: potency means the concentration at half of the fitted maximal effect). In a few lines:
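Quantitative high-throughput format in HepG2 cells bearing an integrated ARE-beta-lactamase reporter. Compound exposure lasted 16 h at 37 C, and fluorescence was read 2 h after adding LiveBLAzer B/G substrate at room temperature.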

Experiment [7] in a line: qHTS assay for small molecule agonists of the antioxidant response element (ARE) signaling pathway - cell viability counter screen (AID 743203; calls by dose curve; further: nearly all actives have a fitted effect of over 55% in size). In a few lines: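 ARE-bla HepG2 cells were plated, rested 5 h at 37C/5% CO2, then exposed to compounds in DMSO for 16 h. Viability was read as CellTiter-Glo luminescence after 30 min at room temperature, in the same wells as the ARE screen.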

Experiment [8] can be described thus: qHTS assay for small molecule activators of the heat shock response signaling pathway - cell viability counter screen (AID 743209). Further: nearly all actives have a fitted effect of over 50% in size. The method in brief: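 HSE-bla HeLa cells plated overnight, then exposed to Tox21 compounds (23 nL in DMSO) for 5 h at 37 C. After the bla reporter read, CellTiter-Glo was added in the same wells and luminescence read after 30 min at room temperature.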

Experiment [9] can be described thus: qHTS assay for small molecule activators of the heat shock response signaling pathway (AID 743210; active means well fitted activation curve with a large enough effect in the signal ratio in the repeat runs, with a control signal flat, not every such curve was filed as active; the % refers to the signal ratio;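 further: HeLa cells with beta-lactamase reporter driven by heat shock elements; series mostly up to about 63 µM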). In a few lines: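 HeLa HSE-bla cells, overnight plating; cpd in DMSO 5 h, 37 C; LiveBLAzer B/G FRET substrate 2.5 h RT; fluorescence intensity read.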
Experiment [10] has as its target Peroxisome proliferator-activated receptor gamma (Homo sapiens) (UniProt P37231). Description: qHTS assay to identify small molecule antagonists of the peroxisome proliferator-activated receptor gamma (PPARg) signaling pathway (AID 743191; calls by dose curve; further: series mostly up to about 63 µM; nearly all actives have a fitted effect of over 30% in size). The method in brief: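 Beta-lactamase reporter under UAS control in HEK293H PPARg-bla cells; compound treatment 17 h at 37C. Read-out: fluorescence intensity after 1 h room-temperature incubation with LiveBLAzer B/G FRET substrate.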

Chain of Aryl hydrocarbon receptor (Homo sapiens) (P35869 whole entry, looked up): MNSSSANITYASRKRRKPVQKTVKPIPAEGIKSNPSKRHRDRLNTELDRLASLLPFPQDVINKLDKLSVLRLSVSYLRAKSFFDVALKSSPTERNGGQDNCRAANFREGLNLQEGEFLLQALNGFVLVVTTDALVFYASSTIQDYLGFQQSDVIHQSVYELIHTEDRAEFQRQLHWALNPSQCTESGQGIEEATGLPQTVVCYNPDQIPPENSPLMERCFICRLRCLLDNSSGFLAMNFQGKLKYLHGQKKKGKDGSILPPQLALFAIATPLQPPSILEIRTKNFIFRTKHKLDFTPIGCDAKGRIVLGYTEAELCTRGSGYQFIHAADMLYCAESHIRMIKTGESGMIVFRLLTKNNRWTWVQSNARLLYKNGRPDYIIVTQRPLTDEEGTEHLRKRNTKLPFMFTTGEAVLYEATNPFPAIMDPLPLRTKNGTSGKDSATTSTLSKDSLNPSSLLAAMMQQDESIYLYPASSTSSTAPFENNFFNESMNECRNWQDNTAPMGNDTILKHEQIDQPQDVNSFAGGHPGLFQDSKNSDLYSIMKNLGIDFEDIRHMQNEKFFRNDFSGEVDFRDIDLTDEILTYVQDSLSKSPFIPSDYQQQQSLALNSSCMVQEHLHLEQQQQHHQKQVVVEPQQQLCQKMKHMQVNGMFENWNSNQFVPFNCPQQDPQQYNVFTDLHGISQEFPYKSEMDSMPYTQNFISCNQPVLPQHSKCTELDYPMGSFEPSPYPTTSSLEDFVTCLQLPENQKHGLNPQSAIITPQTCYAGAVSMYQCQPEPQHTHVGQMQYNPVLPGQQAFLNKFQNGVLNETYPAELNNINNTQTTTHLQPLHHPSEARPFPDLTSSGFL
Chain of Peroxisome proliferator-activated receptor gamma (Homo sapiens) (P37231 whole entry, looked up): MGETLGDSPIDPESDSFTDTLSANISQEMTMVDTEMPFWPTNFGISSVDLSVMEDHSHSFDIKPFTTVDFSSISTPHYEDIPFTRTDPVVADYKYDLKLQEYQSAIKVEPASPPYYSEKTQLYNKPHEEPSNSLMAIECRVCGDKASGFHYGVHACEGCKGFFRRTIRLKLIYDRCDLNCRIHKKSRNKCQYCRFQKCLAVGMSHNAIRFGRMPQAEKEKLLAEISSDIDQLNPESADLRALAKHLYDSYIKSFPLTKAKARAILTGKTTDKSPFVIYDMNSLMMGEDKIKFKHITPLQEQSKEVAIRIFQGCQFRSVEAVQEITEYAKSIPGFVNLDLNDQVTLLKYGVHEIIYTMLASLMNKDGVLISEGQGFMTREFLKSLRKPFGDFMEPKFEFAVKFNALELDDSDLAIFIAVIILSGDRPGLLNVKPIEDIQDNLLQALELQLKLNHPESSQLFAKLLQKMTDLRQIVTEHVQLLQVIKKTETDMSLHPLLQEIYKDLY

With `Cc1ccc([N+](=O)[O-])c(N)c1`, the Potency entry in experiment [1], in experiment [2], in experiment [4], in experiment [5], in [6] and in experiment [7] was “inactive” in each case. Further, the Potency result in experiment [9] was “inactive”. Besides, the compound was called inactive in experiment [3] and in [8].
As to `COc1ccccc1OCC(O)COC(N)=O` (stereo unspecified), the Potency result in experiment [1], in experiment [2], in experiment [4], in experiment [5], in experiment [6] and in [7] was “inactive” throughout. The compound was called inactive in [3] and in experiment [8].
In the case of `CC(C)C1=CC2=CC[C@@H]3[C@](C)(CCC[C@@]3(C)C(=O)O)[C@H]2CC1`, the Potency result in experiment [1], in experiment [2], in [4], in experiment [5] and in experiment [7] was “inactive” in each case. Besides, the outcome in [3] was inactive.
Take `CC(C)CC(=O)OCc1ccccc1`: the Potency entry in [1], in [2], in [4], in experiment [5], in experiment [6] and in experiment [7] was “inactive” in each case. Besides, the Potency result in experiment [9] is “inactive”. The result in experiment [3] and in [8] was inactive.
With `FC(F)(F)C(F)(F)C(F)(F)C(F)(F)C(F)(F)C(F)(F)C(F)(F)C(F)(F)Br`, the Potency entry in [1], in experiment [2], in experiment [4], in experiment [5], in experiment [6] and in experiment [7] was “inactive” in each case. Moreover, the result in experiment [3] and in experiment [8] was inactive.
As for `COc1ccc(S(=O)(=O)Nc2nnc(CC(C)C)s2)cc1`, the Potency result in experiment [1], in experiment [2], in [4], in experiment [5], in experiment [6] and in experiment [7] was “inactive” each time. The Potency entry in [9] is “inactive”. The compound was classed as inactive in [3] and in experiment [8].
Consider `CCc1cc(Cl)c(OC)c(C(=O)NC[C@@H]2CCCN2CC)c1O`, for which the Potency result in experiment [1], in experiment [2], in [4], in [5], in experiment [6] and in experiment [7] was “inactive” throughout. In addition, the compound was classed as inactive in experiment [3] and in [8].
On to `CCN(CC)CC1CCCCN1CC(=O)N1c2ccccc2C(=O)Nc2cccnc21` (stereo unspecified), for which the Potency result in experiment [1], in experiment [2], in experiment [4], in [5], in [6] and in experiment [7] was “inactive” each time. Further, the outcome in experiment [3] and in [8] was inactive.
Consider `O=C(O)C(=O)Cc1c[nH]c2ccccc12`, for which the Potency entry in [1], in experiment [4], in [10], in experiment [7] and in experiment [9] was “inactive” in each case. The results for the Potency in [2] and in [6] were 6.11 µM (active) and 27.3 µM (active), respectively. The outcome in experiment [3] was inactive.
Take `NC/C=C/C(=O)O`: the Potency result in experiment [1], in [2], in [4], in experiment [5], in [6] and in experiment [7] was “inactive” throughout. Besides, the Potency result in [9] is “inactive”. For the same compound, the outcome in experiment [3] and in experiment [8] was inactive.
Regarding `CC(C)CCCCCCc1ccc(OCCOCCO)cc1`, the Potency result in [1], in experiment [2], in [4], in experiment [5], in experiment [6] and in [7] was “inactive” throughout. Further, in [9], the Potency entry was “inactive”. Moreover, the compound was classed as inactive in experiment [3] and in experiment [8].
On to `CCCCc1ccc2nc(NC(=O)OC)[nH]c2c1`, for which the Potency result in [1], in experiment [4], in experiment [10] and in [7] was “inactive” each time. For the same compound, the Potency in experiment [2] is 1.01 µM (active). Further, the compound was called inactive in experiment [3] and in experiment [8].
For `CCC(=O)O[C@]1(C(=O)SCF)[C@H](C)C[C@H]2[C@@H]3C[C@H](F)C4=CC(=O)C=C[C@]4(C)[C@@]3(F)[C@@H](O)C[C@@]21C`, the Potency result in experiment [1], in [2], in experiment [4], in experiment [5], in experiment [6] and in [7] was “inactive” in each case. For the same compound, in experiment [9], the Potency result is “inactive”. The outcome in experiment [3] and in experiment [8] was inactive.
Turning to `CC(CNC1CCCCC1)OC(=O)c1ccccc1` (stereo unspecified), the Potency result in experiment [1], in experiment [2], in [4], in experiment [5], in experiment [6] and in experiment [7] was “inactive” each time. The Potency result in experiment [9] was “inactive”. The compound was called inactive in experiment [3] and in experiment [8].
In the case of `O=C(O)c1cccc(Cl)c1Cl`, the Potency entry in experiment [1], in [2], in [4], in experiment [10], in experiment [6] and in experiment [7] was “inactive” throughout. Moreover, the call in [3] was inactive.
Turning to `FC(F)(F)C(Cl)(Cl)Cl`, the Potency entry in experiment [1], in experiment [2], in [4], in experiment [5], in [6] and in experiment [7] was “inactive” throughout. Also, the result in [3] and in experiment [8] was inactive.
As to `COC(C)CCO` (stereo unspecified), the Potency entry in experiment [1], in experiment [2], in [4], in [5], in [6] and in experiment [7] was “inactive” throughout. The compound was classed as inactive in experiment [3] and in experiment [8].
Take `COc1cc(N)c(Cl)cc1C(=O)NC1CCN(Cc2ccccc2)CC1`: the Potency entry in experiment [1], in experiment [2], in experiment [4], in experiment [10], in experiment [6] and in experiment [7] was “inactive” in each case. Further, the call in experiment [3] and in experiment [8] was inactive.
`CCCCC1CCC(=O)O1` (stereo unspecified): the Potency result in [1], in [2], in experiment [4], in [5], in [6] and in [7] was “inactive” in each case. The outcome in [3] was inactive.
For `O=C1C=CC(=O)O1`, the Potency entry in experiment [1], in experiment [2], in experiment [4], in [10], in experiment [6] and in [7] was “inactive” throughout. Besides, in experiment [9], the Potency result is “inactive”. The compound was called inactive in experiment [3] and in experiment [8].
For `C=CCCCCCCCCO`, the Potency result in experiment [1], in experiment [2], in [4], in experiment [5], in [6] and in [7] was “inactive” each time. In addition, the Potency entry in experiment [9] is “inactive”. In [3], the result was inactive.
As to `Oc1ccccc1F`, the Potency result in experiment [1], in experiment [2], in [4], in [5], in experiment [6] and in experiment [7] was “inactive” throughout. In addition, the Potency entry in experiment [9] is “inactive”. Moreover, the compound was classed as inactive in experiment [3] and in experiment [8].
Take `CCCCCCCCCC#N`: the Potency result in experiment [1], in experiment [2], in experiment [4], in experiment [5], in experiment [6] and in [7] was “inactive” in each case. For the same compound, the Potency result in [9] is “inactive”. Also, in experiment [3], the call was inactive.
For `CC1(O)CSC(C)(O)CS1` (stereo unspecified), the Potency result in [1], in [2], in [10], in [5], in [7] and in [9] was “inactive” in each case. The outcome in [3] and in [8] was inactive.
As to `CCCCCCC`, the Potency entry in [1], in experiment [2], in experiment [4], in experiment [5] and in [7] was “inactive” each time. Moreover, the compound was classed as inactive in [3] and in experiment [8].
As for `CN(C)CCOc1ccccc1Cc1ccccc1`, the Potency result in experiment [1], in experiment [2], in experiment [10], in experiment [5], in experiment [6] and in experiment [7] was “inactive” each time. In addition, the Potency entry in experiment [9] is “inactive”. The compound was classed as inactive in experiment [3] and in experiment [8].
For the compound `COc1ccc2nc(NC(=O)Nc3ccccc3)sc2c1`, the Potency result in experiment [1], in experiment [4], in experiment [5] and in [7] was “inactive” each time. In addition, in [2], the Potency was 10.6 µM (active). Moreover, the outcome in [3] was inactive.
On to `NCCC(O)(P(=O)(O)O)P(=O)(O)O`, for which the Potency result in [1], in experiment [2], in experiment [4], in experiment [6], in experiment [7] and in [9] was “inactive” each time. Besides, the compound was called inactive in [3] and in experiment [8].
Regarding `Cc1ncc(CO)c(CN)c1O`, the Potency entry in experiment [1], in experiment [2], in [4], in experiment [5], in experiment [7] and in [9] was “inactive” in each case. The compound was called inactive in experiment [3] and in experiment [8].
For `CCCCC(CC)COC(=O)COc1cc(Cl)c(Cl)cc1Cl` (stereo unspecified), the Potency entry in [1], in experiment [2], in [4], in experiment [6], in experiment [7] and in experiment [9] was “inactive” in each case. For the same compound, in experiment [3], the outcome was inactive.
